# From the supplement of paper PMC4466140
# Experiments:
# Assay in all cases: SPOT peptide array binding signal intensity (averaged, normalized) (arbitrary units (background-subtracted, floor 0; scale differs between SH3 domains)); higher = stronger binding of the SH3 domain to the peptide
# AgAbp1 = target: AgAbp1
# Procedure, shortened: (§1)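 Detection of bound protein relied on anti-GST antibody, an HRP anti-mouse secondary and luminol, with imaging and quantification in Genespotter. The bound protein was GST-fused SH3 domains from four yeast species, incubated at 10 μg/ml overnight at 4°C in TBS-based blocking buffer on cellulose membranes carrying synthetic 15-mer peptides with cysteines replaced by serines. Binding signal is normalized, background-subtracted spot intensity averaged over replicates, in arbitrary units that differ between domains.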
# AgBbc1 = target: AgBbc1
# Procedure, shortened: as §1
# AgBem1-D1 = target: AgBem1-D1
# Procedure, shortened: as §1
# AgBzz1-D1 = target: AgBzz1-D1
# Procedure, shortened: as §1
# AgBzz1-D2 = target: AgBzz1-D2
# Procedure, shortened: as §1
# AgCyk3 = target: AgCyk3
# Procedure, shortened: as §1
# AgFus1 = target: AgFus1
# Procedure, shortened: as §1
# AgHof1 = target: AgHof1
# Procedure, shortened: as §1
# AgHse1 = target: AgHse1
# Procedure, shortened: as §1
# AgLsb1 = target: AgLsb1
# Procedure, shortened: as §1
# AgLsb4 = target: AgLsb4
# Procedure, shortened: as §1
# AgMyo5 = target: AgMyo5
# Procedure, shortened: as §1
# AgNbp2 = target: AgNbp2
# Procedure, shortened: as §1
# AgRvs167 = target: AgRvs167
# Procedure, shortened: as §1
# AgSho1 = target: AgSho1
# Procedure, shortened: as §1
# AgSla1-D1-D2 = target: AgSla1-D1-D2
# Procedure, shortened: as §1
# AgSla1-D3 = target: AgSla1-D3
# Procedure, shortened: as §1
# CaAbp1-D1 = target: CaAbp1-D1
# Procedure, shortened: as §1
# CaAbp1-D2 = target: CaAbp1-D2
# Procedure, shortened: as §1
# CaBbc1 = target: CaBbc1
# Procedure, shortened: as §1
# CaBem1-D1 = target: CaBem1-D1
# Procedure, shortened: as §1
# CaBzz1-D1 = target: CaBzz1-D1
# Procedure, shortened: as §1
# CaBzz1-D2 = target: CaBzz1-D2
# Procedure, shortened: as §1
# CaCyk3 = target: CaCyk3
# Procedure, shortened: as §1
# CaFus1 = target: CaFus1
# Procedure, shortened: as §1
# CaHof1 = target: CaHof1
# Procedure, shortened: as §1
# CaHse1 = target: CaHse1
# Procedure, shortened: as §1
# CaLsb1 = target: CaLsb1
# Procedure, shortened: as §1
# CaLsb4 = target: CaLsb4
# Procedure, shortened: as §1
# CaMyo5 = target: CaMyo5
# Procedure, shortened: as §1
# CaNbp2 = target: CaNbp2
# Procedure, shortened: as §1
# CaRvs167 = target: CaRvs167
# Procedure, shortened: as §1
# CaRvs167-3 = target: CaRvs167-3
# Procedure, shortened: as §1
# CaSho1 = target: CaSho1
# Procedure, shortened: as §1
# CaSla1-D1-D2 = target: CaSla1-D1-D2
# Procedure, shortened: as §1
# CaSla1-D3 = target: CaSla1-D3
# Procedure, shortened: as §1
# ScAbp1 = target: ScAbp1
# Procedure, shortened: as §1
# ScBbc1 = target: ScBbc1
# Procedure, shortened: as §1
# ScBem1-D1 = target: ScBem1-D1
# Procedure, shortened: as §1
# ScBzz1-D1 = target: ScBzz1-D1
# Procedure, shortened: as §1
# ScBzz1-D2 = target: ScBzz1-D2
# Procedure, shortened: as §1
# ScCyk3 = target: ScCyk3
# Procedure, shortened: as §1
# ScFus1 = target: ScFus1
# Procedure, shortened: as §1
# ScHof1 = target: ScHof1
# Procedure, shortened: as §1
# ScHse1 = target: ScHse1
# Procedure, shortened: as §1
# ScLsb1 = target: ScLsb1
# Procedure, shortened: as §1
# ScLsb2 = target: ScLsb2
# Procedure, shortened: as §1
# ScLsb3 = target: ScLsb3
# Procedure, shortened: as §1
# ScLsb4 = target: ScLsb4
# Procedure, shortened: as §1
# ScMyo3 = target: ScMyo3
# Procedure, shortened: as §1
# ScMyo5 = target: ScMyo5
# Procedure, shortened: as §1
# ScNbp2 = target: ScNbp2
# Procedure, shortened: as §1
# ScPex13 = target: ScPex13
# Procedure, shortened: as §1
# ScRvs167 = target: ScRvs167
# Procedure, shortened: as §1
# ScSho1 = target: ScSho1
# Procedure, shortened: as §1
# ScSla1-D1-D2 = target: ScSla1-D1-D2
# Procedure, shortened: as §1
# ScSla1-D3 = target: ScSla1-D3
# Procedure, shortened: as §1
# SpAbp1-D1 = target: SpAbp1-D1
# Procedure, shortened: as §1
# SpBbc1 = target: SpBbc1
# Procedure, shortened: as §1
# SpBzz1-D1 = target: SpBzz1-D1
# Procedure, shortened: as §1
# SpBzz1-D2 = target: SpBzz1-D2
# Procedure, shortened: as §1
# SpCyk3 = target: SpCyk3
# Procedure, shortened: as §1
# SpHof1 = target: SpHof1
# Procedure, shortened: as §1
# SpHof1-2 = target: SpHof1-2
# Procedure, shortened: as §1
# SpHof1-3 = target: SpHof1-3
# Procedure, shortened: as §1
# SpHse1 = target: SpHse1
# Procedure, shortened: as §1
# SpLsb1 = target: SpLsb1
# Procedure, shortened: as §1
# SpLsb4 = target: SpLsb4
# Procedure, shortened: as §1
# SpMyo1 = target: SpMyo1
# Procedure, shortened: as §1
# SpNbp2 = target: SpNbp2
# Procedure, shortened: as §1
# SpPex13 = target: SpPex13
# Procedure, shortened: as §1
# SpRvs167 = target: SpRvs167
# Procedure, shortened: as §1
# SpSla1-D1-D2 = target: SpSla1-D1-D2
# Procedure, shortened: as §1
# SpSla1-D3 = target: SpSla1-D3
# Procedure, shortened: as §1
binder,measurement,setting,value
SKIRPTPRKPSRMAT,SPOT peptide array binding signal intensity,AgAbp1,1550
same,SPOT peptide array binding signal intensity,AgBbc1,642
same,SPOT peptide array binding signal intensity,AgBem1-D1,47
same,SPOT peptide array binding signal intensity,AgBzz1-D1,77
same,SPOT peptide array binding signal intensity,AgBzz1-D2,53
same,SPOT peptide array binding signal intensity,AgCyk3,3
same,SPOT peptide array binding signal intensity,AgFus1,40
same,SPOT peptide array binding signal intensity,AgHof1,69.2
same,SPOT peptide array binding signal intensity,AgHse1,263
same,SPOT peptide array binding signal intensity,AgLsb1,69.2
same,SPOT peptide array binding signal intensity,AgLsb4,176
same,SPOT peptide array binding signal intensity,AgMyo5,7
same,SPOT peptide array binding signal intensity,AgNbp2,1050
same,SPOT peptide array binding signal intensity,AgRvs167,9.17
same,SPOT peptide array binding signal intensity,AgSho1,39.5
same,SPOT peptide array binding signal intensity,AgSla1-D1-D2,100
same,SPOT peptide array binding signal intensity,AgSla1-D3,23.8
same,SPOT peptide array binding signal intensity,CaAbp1-D1,3050
same,SPOT peptide array binding signal intensity,CaAbp1-D2,5280
same,SPOT peptide array binding signal intensity,CaBbc1,806
same,SPOT peptide array binding signal intensity,CaBem1-D1,34.5
same,SPOT peptide array binding signal intensity,CaBzz1-D1,270
same,SPOT peptide array binding signal intensity,CaBzz1-D2,208
same,SPOT peptide array binding signal intensity,CaCyk3,108
same,SPOT peptide array binding signal intensity,CaFus1,208
same,SPOT peptide array binding signal intensity,CaHof1,2.5
same,SPOT peptide array binding signal intensity,CaHse1,30.5
same,SPOT peptide array binding signal intensity,CaLsb1,2.75
same,SPOT peptide array binding signal intensity,CaLsb4,2040
same,SPOT peptide array binding signal intensity,CaMyo5,8.5
same,SPOT peptide array binding signal intensity,CaNbp2,437
same,SPOT peptide array binding signal intensity,CaRvs167,110
same,SPOT peptide array binding signal intensity,CaRvs167-3,23
same,SPOT peptide array binding signal intensity,CaSho1,60
same,SPOT peptide array binding signal intensity,CaSla1-D1-D2,1470
same,SPOT peptide array binding signal intensity,CaSla1-D3,104
same,SPOT peptide array binding signal intensity,ScAbp1,1260
same,SPOT peptide array binding signal intensity,ScBbc1,73.5
same,SPOT peptide array binding signal intensity,ScBem1-D1,14
same,SPOT peptide array binding signal intensity,ScBzz1-D1,32.5
same,SPOT peptide array binding signal intensity,ScBzz1-D2,39
same,SPOT peptide array binding signal intensity,ScCyk3,25
same,SPOT peptide array binding signal intensity,ScFus1,21
same,SPOT peptide array binding signal intensity,ScHof1,10
same,SPOT peptide array binding signal intensity,ScHse1,1130
same,SPOT peptide array binding signal intensity,ScLsb1,328
same,SPOT peptide array binding signal intensity,ScLsb2,3.5
same,SPOT peptide array binding signal intensity,ScLsb3,2130
same,SPOT peptide array binding signal intensity,ScLsb4,117
same,SPOT peptide array binding signal intensity,ScMyo3,0.5
same,SPOT peptide array binding signal intensity,ScMyo5,4
same,SPOT peptide array binding signal intensity,ScNbp2,1100
same,SPOT peptide array binding signal intensity,ScPex13,124
same,SPOT peptide array binding signal intensity,ScRvs167,865
same,SPOT peptide array binding signal intensity,ScSho1,346
same,SPOT peptide array binding signal intensity,ScSla1-D1-D2,2180
same,SPOT peptide array binding signal intensity,ScSla1-D3,202
same,SPOT peptide array binding signal intensity,SpAbp1-D1,1300
same,SPOT peptide array binding signal intensity,SpBbc1,27.5
same,SPOT peptide array binding signal intensity,SpBzz1-D1,284
same,SPOT peptide array binding signal intensity,SpBzz1-D2,1.5
same,SPOT peptide array binding signal intensity,SpCyk3,6
same,SPOT peptide array binding signal intensity,SpHof1,107
same,SPOT peptide array binding signal intensity,SpHof1-2,43
same,SPOT peptide array binding signal intensity,SpHof1-3,235
same,SPOT peptide array binding signal intensity,SpHse1,180
same,SPOT peptide array binding signal intensity,SpLsb1,5
same,SPOT peptide array binding signal intensity,SpLsb4,3850
same,SPOT peptide array binding signal intensity,SpMyo1,9.5
same,SPOT peptide array binding signal intensity,SpNbp2,178
same,SPOT peptide array binding signal intensity,SpPex13,30
same,SPOT peptide array binding signal intensity,SpRvs167,957
same,SPOT peptide array binding signal intensity,SpSla1-D1-D2,33
same,SPOT peptide array binding signal intensity,SpSla1-D3,49.5
QGYPRQPQRPQRYHP,SPOT peptide array binding signal intensity,AgAbp1,15.5
same,SPOT peptide array binding signal intensity,AgBbc1,187
same,SPOT peptide array binding signal intensity,AgBem1-D1,≤ 0
same,SPOT peptide array binding signal intensity,AgBzz1-D1,8
same,SPOT peptide array binding signal intensity,AgBzz1-D2,22.5
same,SPOT peptide array binding signal intensity,AgCyk3,≤ 0
same,SPOT peptide array binding signal intensity,AgFus1,≤ 0
same,SPOT peptide array binding signal intensity,AgHof1,0.5
same,SPOT peptide array binding signal intensity,AgHse1,17.5
same,SPOT peptide array binding signal intensity,AgLsb1,≤ 0
same,SPOT peptide array binding signal intensity,AgLsb4,47
same,SPOT peptide array binding signal intensity,AgMyo5,≤ 0
same,SPOT peptide array binding signal intensity,AgNbp2,≤ 0
same,SPOT peptide array binding signal intensity,AgRvs167,0.333
same,SPOT peptide array binding signal intensity,AgSho1,≤ 0
same,SPOT peptide array binding signal intensity,AgSla1-D1-D2,2
same,SPOT peptide array binding signal intensity,AgSla1-D3,≤ 0
same,SPOT peptide array binding signal intensity,CaAbp1-D1,25.5
same,SPOT peptide array binding signal intensity,CaAbp1-D2,11
same,SPOT peptide array binding signal intensity,CaBbc1,329
same,SPOT peptide array binding signal intensity,CaBem1-D1,15
same,SPOT peptide array binding signal intensity,CaBzz1-D1,144
same,SPOT peptide array binding signal intensity,CaBzz1-D2,32.5
same,SPOT peptide array binding signal intensity,CaCyk3,13
same,SPOT peptide array binding signal intensity,CaFus1,≤ 0
same,SPOT peptide array binding signal intensity,CaHof1,≤ 0
same,SPOT peptide array binding signal intensity,CaHse1,≤ 0
same,SPOT peptide array binding signal intensity,CaLsb1,≤ 0
same,SPOT peptide array binding signal intensity,CaLsb4,1180
same,SPOT peptide array binding signal intensity,CaMyo5,≤ 0
